LGR2 antag: blocks bursicon-induced cAMP signaling via Drosophila LGR2; inhibition, % at 9.99 µM; AID 720647; HEK293 LGR2, CRE-luciferase, bursicon-stimulated, 4 h; actives 0.35% (n = 380,000);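 active means drop in luminescence signal, shown as inhibition above about 50% in the replicate tests, limit read from the data, passing the limit was not always enough; inconclusive means probably only some replicates passing the limit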;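 further: agonist challenge used bursicon conditioned medium at about half maximal strength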
F508del corr: correctors of CFTR F508del function in bronchial epithelial cells. CFBE cells, YFP halide quenching; stimulated with forskolin plus potentiator P3; % fluorescence drop versus neutral controls. activity (quench increase), % at 7.58 µM. actives 0.36% (n = 350,000);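 active means mean added fluorescence quench of at least 8% versus neutral control, with both replicates also reaching 8%; inconclusive means only one of the mean or replicate conditions met; inactive means mean below 8% and not both replicates reaching 8%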;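 further: cells transiently co-express mutant CFTR-F508del with the halide-sensitive YFP; corrector assay measuring rescue of mutant channel to the surface after 24 h compound exposure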
PAX8 inh HTS: inhibitors of PAX8 transcriptional activity in RMG-I cells. RMG-I TPO-luciferase reporter, SteadyGlo, 24 h. inhibition, % at 12.6 µM. actives 1.2% (n = 360,000). AID 652154;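 active means mean replicate inhibition at least 60% with every replicate also reaching 60%; inconclusive means only one of the two criteria is met; inactive means mean below 60% and not all replicates reaching 60%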;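 further: luciferase light reporting Pax8 driven TPO promoter activity; plate controls were median of neutral control wells for no effect and mitoxantrone controls for full effect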
EWS-Fli inh: blocks EWS/Fli oncoprotein-driven transcription; A673 NR0B1-luciferase reporter, viability-normalised; inhibition, % at 12.6 µM; actives 0.67% (n = 350,000); AID 651661;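 active means mean inhibition of at least 50% after viability correction, with every replicate also passing that limit; inconclusive means mean reaches 50% but only one of two replicates passes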;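 further: firefly luciferase signal divided by Alamar Blue viability fluorescence both relative to DMSO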
* marks the source's active call; other numbers are inactive results; ! = a repeat was not active. In the library only some 1.8% were active in any assay of this set; here they are far more common.

Cc1cc2oc(=O)cc(-c3cc4ccccc4o3)c2cc1O was read as LGR2 antag -18, F508del corr 0, PAX8 inh HTS -16 and EWS-Fli inh -13.
For O=C1NC(=S)S/C1=C\C=C\c1ccc([N+](=O)[O-])o1 the results were LGR2 antag 20, F508del corr -17, PAX8 inh HTS 48 and EWS-Fli inh 70*.
For COc1ccc(C(=O)NC(=S)NNC(=O)COc2ccccc2)cc1 the results were LGR2 antag 41, F508del corr -1, PAX8 inh HTS 109* and EWS-Fli inh 16.
For Cc1ccc(S(=O)(=O)N2CCN(C(=O)CCC(=O)NCCc3ccc(S(N)(=O)=O)cc3)CC2)c(C)c1 the results were LGR2 antag -3, F508del corr 4, PAX8 inh HTS 3 and EWS-Fli inh -7.
For COc1ccc(C)cc1NS(=O)(=O)c1ccc(-c2cnc(C3CC3)o2)cc1 the results were LGR2 antag -14, F508del corr 2, PAX8 inh HTS 99* and EWS-Fli inh 42.
For CC1CCN(c2ccc(NC(=O)c3ccc([N+](=O)[O-])o3)cc2)CC1 the results were LGR2 antag 2, F508del corr -1, PAX8 inh HTS 36 and EWS-Fli inh 13.
NCC(O)(c1ccc(Cl)cc1)c1ccc(Cl)cc1 was read as LGR2 antag -8, F508del corr 0, PAX8 inh HTS -8 and EWS-Fli inh 3.
`Cc1ccc(OCC(=O)NC(=S)Nc2ccccn2)c(Br)c1` gave LGR2 antag 71*, F508del corr -1, PAX8 inh HTS -196 and EWS-Fli inh 52*.
`Cc1c(CCC(=O)O)c(=O)oc2cc3oc4c(c3cc12)CCCC4` gave LGR2 antag -52, F508del corr -2, PAX8 inh HTS -32 and EWS-Fli inh 57*.
Screening O=C(Nc1cccc(F)c1)N1CCCCN2[C@@H](CO)[C@H](c3ccc(C#Cc4ccccc4)cc3)[C@@H]2C1 returned LGR2 antag -1, F508del corr 8.9*, PAX8 inh HTS 94* and EWS-Fli inh 16.
`C[C@@H]1CN([C@H](C)CO)C(=O)c2cc(NC(=O)CCCCCC(=O)Nc3ccccc3N)ccc2O[C@@H]1CN(C)Cc1ccc(Oc2ccccc2)cc1` gave LGR2 antag -1, F508del corr -1 and PAX8 inh HTS 71*.
For N#C[C@H]1[C@H](c2ccc(C#Cc3ccccc3F)cc2)[C@H](CO)N1C(=O)C1CC1 the results were LGR2 antag 62*, F508del corr -3, PAX8 inh HTS 2 and EWS-Fli inh -36.
For C[C@H](CO)N1C[C@H](C)[C@H](CN(C)S(=O)(=O)c2ccc(Cl)cc2)Oc2c(NC(=O)Nc3ccc(F)cc3)cccc2C1=O the results were F508del corr -1, PAX8 inh HTS 91* and EWS-Fli inh 2.
Screening Nc1nccc(-c2cc(-c3ccc(Cl)cc3Cl)no2)n1 returned LGR2 antag 60*, F508del corr 0, PAX8 inh HTS -61 and EWS-Fli inh -22.
`CCCN(C)C[C@@H]1OCCCC[C@@H](C)Oc2ccc(NS(=O)(=O)c3ccc(C)cc3)cc2C(=O)N([C@H](C)CO)C[C@@H]1C` gave LGR2 antag -3, F508del corr 1 and PAX8 inh HTS -14.
Screening COc1cccc(N(C(=O)CCl)C(C(=O)NCCc2ccccc2)c2cccs2)c1 (configuration not stated) returned LGR2 antag 16.
For Clc1ccc(-c2csc3ncnc(Cl)c23)cc1 the results were LGR2 antag 24 and PAX8 inh HTS -5.
Screening Cc1ccc(S(=O)(=O)N(C)C[C@@H]2Oc3cc(C4=CCCC4)ccc3S(=O)(=O)N([C@H](C)CO)C[C@@H]2C)cc1 returned LGR2 antag -13, F508del corr 4, PAX8 inh HTS 67* and EWS-Fli inh 6.
Screening C[C@@H]1CN([C@@H](C)CO)C(=O)Cc2cc(NC(=O)c3ccncc3)ccc2O[C@H]1CN(C)Cc1ccc(C(=O)Nc2ccccc2N)cc1 returned LGR2 antag 4, F508del corr -3, PAX8 inh HTS -23 and EWS-Fli inh 28.
COc1ccc(NC(=O)N(C)C[C@H]2Oc3ccc(NS(=O)(=O)c4ccccc4)cc3C(=O)N([C@@H](C)CO)C[C@@H]2C)cc1 was read as LGR2 antag -11, F508del corr 0 and EWS-Fli inh -10.
